Reference: the supplement of paper PMC10811239

Legend:
Test in all cases: bioluminescence (viable cell) signal fold change after vs before treatment, normalised to DMSO (ratio); higher = more tumour cell growth / less inhibition
Settings in all cases: 10 µM; treatment time 6 days
[1] = system: LEGO organoid PT (PTEN-/-; TP53-/-)
Protocol: (§1)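 Luc2-labelled iPSC-derived glioblastoma-like organoids (LEGOs, genotypes PT = PTEN-/-;TP53-/-, PTCC = plus CDKN2A/B-/-, PTN = plus NF1-/-) were treated with 10 uM drug for 6 days (applied every other day) at 37 C. Bioluminescence imaging was done before treatment and 2 days after the last dose. BLI signals were normalised to the DMSO control on the same day and then to the pre-treatment signal (N=3).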

[2] = system: LEGO organoid PTCC (PTEN-/-; TP53-/-; CDKN2A-/-; CDKN2B-/-)
Protocol: as §1

[3] = system: LEGO organoid PTN (PTEN-/-; TP53-/-; NF1-/-)
Protocol: as §1

Row | SMILES | bioluminescence [1] | bioluminescence [2] | bioluminescence [3]
1 | CNS(=O)(=O)CCc1ccc2[nH]cc(C3CCN(C)CC3)c2c1.Cl [Naratriptan hydrochloride] | 0.774 | 0.859 | 1.2
2 | Nc1ncn([C@H]2C[C@H](O)[C@@H](CO)O2)c(=O)n1 [Decitabine] | 1.2 | 1.67 | 1.09
3 | C#Cc1cccc(Nc2ncnc3cc(OCCOC)c(OCCOC)cc23)c1.Cl [Erlotinib hydrochloride] | 1.53 | 1.66 | 2.02
4 | CCN1CCN(C(=O)N[C@@H](C(=O)N[C@@H]2C(=O)N3[C@@H]2SC(C)(C)[C@@H]3C(=O)[O-])c2ccccc2)C(=O)C1=O.[Na+] [Piperacillin sodium salt] | 1.08 | 1.11 | 0.935
5 | NC(CO)(CO)CO.O=C(c1ccccc1)c1ccc2n1CCC2C(=O)O (stereo unspecified) [Ketorolac tromethamine salt] | 1.75 | 1.57 | 2.19
6 | Oc1c(I)cc(Cl)c2cccnc12 [Clioquinol] | 0.859 | 1.47 | 2.47
7 | CN(C)CCC[C@@]1(c2ccc(F)cc2)OCc2cc(C#N)ccc21.O=C(O)C(=O)O [Escitalopram Oxalate] | 1.52 | 0.773 | 0.956
8 | O=C(NC1CCN(CCCCC2(C(=O)NCC(F)(F)F)c3ccccc3-c3ccccc32)CC1)c1ccccc1-c1ccc(C(F)(F)F)cc1 [Lomitapide] | 0.0143 | 0.124 | 0
9 | Clc1ccc2c(c1)C(N1CCNCC1)=Nc1ccccc1O2 [Amoxapine] | 0.902 | 1.25 | 0.981
10 | CNCCCN1c2ccccc2CCc2ccccc21.Cl [Desipramine hydrochloride] | 0.858 | 0.744 | 1.22
11 | O=C([O-])CCCc1ccccc1.[Na+] [Sodium Phenylbutyrate] | 1.37 | 0.911 | 3.02
12 | NS(=O)(=O)Cc1noc2ccccc12 [Zonisamide] | 0.521 | 1.19 | 1.19
13 | NC(=O)N1c2ccccc2C=Cc2ccccc21 [Carbamazepine] | 0.803 | 0.95 | 1.42
14 | Cl.NCC(=O)CCC(=O)O [5-Aminolevulinic acid hydrochloride] | 1.09 | 2.27 | 1.19
15 | CCC(C)n1ncn(-c2ccc(N3CCN(c4ccc(OC[C@H]5CO[C@](Cn6cncn6)(c6ccc(Cl)cc6Cl)O5)cc4)CC3)cc2)c1=O (stereo partly specified) [Itraconazole] | 1.69 | 0.596 | 1.31
16 | Nc1ncnc2c1ncn2[C@@H]1O[C@H](CO)[C@@H](O)[C@H]1O [Adenosine] | 2.1 | 0.746 | 0.654
17 | CCCN(CCc1cccs1)[C@H]1CCc2c(O)cccc2C1 [Rotigotine] | 0.925 | 2.02 | 1.77
18 | CS(=O)(=O)O.Cc1ccc(NC(=O)c2ccc(CN3CCN(C)CC3)cc2)cc1Nc1nccc(-c2cccnc2)n1 [Imatinib Mesylate] | 0.751 | 1.35 | 2.11
19 | O.O.O.O.[Li][O]C(=O)CC(O)(CC(=O)[O][Li])C(=O)[O][Li] [Lithium citrate tetrahydrate] | 1.01 | 0.787 | 1.25
20 | CO[C@@H]1[C@H](N(C)C(=O)c2ccccc2)C[C@H]2O[C@]1(C)n1c3ccccc3c3c4c(c5c6ccccc6n2c5c31)C(=O)NC4 [Midostaurin] | 0.527 | 1.65 | 0.647
21 | CNCCCC1c2ccccc2C=Cc2ccccc21.Cl [Protriptyline hydrochloride] | 0.749 | 0.571 | 1.14
22 | CN(C/C=C/c1ccccc1)Cc1cccc2ccccc12.Cl [Naftifine hydrochloride] | 0.607 | 1.3 | 0.535
23 | Cl.O=C1CN2Cc3c(ccc(Cl)c3Cl)NC2=N1 [Anagrelide hydrochloride] | 1.02 | 0.834 | 1
24 | O=C(O)c1cc(/N=N/c2ccc(S(=O)(=O)Nc3ccccn3)cc2)ccc1O [Sulfasalazine] | 0.941 | 1.43 | 0.504
25 | Nc1nc2c(ncn2COC(CO)CO)c(=O)[nH]1 [Ganciclovir] | 4.35 | 1.62 | 2.38
26 | COc1cc2c(Nc3ccc(Br)cc3F)ncnc2cc1OCC1CCN(C)CC1 [Vandetanib] | 1.32 | 0.918 | 0.168
27 | O=C([O-])Cc1ccccc1Nc1c(Cl)cccc1Cl.[Na+] [Diclofenac sodium] | 0.777 | 1.05 | 1.75
